# NALP1 yeast inh = NALP1 inflammasome inhibitors in reconstituted yeast, colorimetric, S. cerevisiae, triplicate retest; AID 2071, 2009; actives 0.61% (n = 280,000); inhibition, % at 10 µM; S. cerevisiae NALP1/ASC/caspase-1 growth, X-gal OD620, 72 h; in the data active means inhibition mostly above about 24%, no sharp cut-off; inactive means mostly below about 32%
# PERK inhibitor = block of dimerizer-induced PERK translation repression, primary screen, PERK inhibitor project, CHO PERK-DD cells, SEAP luminescence, HTS; Eukaryotic translation initiation factor 2-alpha kinase 3 (Homo sapiens), Q9NZJ5; CHO PERK-DD fusion, SEAP luminescence translation reporter; inhibition, % at 5.6 µM; actives 0.17% (n = 220,000);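 active means inhibition above the mean inhibition of all tested compounds plus 3 SD, set separately per screening campaign, cut at about 2.9% in these data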;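 further: PERK kinase domain activated by AP20187 dimerizer at 100 nM; 0% = DMSO with dimerizer and 100% = rapamycin at 8.4 µM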
# NLRP3 yeast inh = NALP3 inflammasome inhibitors in reconstituted yeast, primary screen, luminescence, uHTS; actives 0.39% (n = 330,000); inhibition, % at 10 µM; Yeast reconstituted NLRP3/ASC/caspase-1, beta-gal luminescence, 24 h;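 active means inhibition of 50% or more; inactive means inhibition below 50%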;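 further: plate controls were induced DMSO wells for no effect and uninduced yeast grown without galactose for full effect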
# Rce1 inhib = yeast Rce1p protease inhibitors, primary screen, biochemical, fluorescence, cell-free homogeneous. yeast membranes, quenched prenylated peptide cleavage fluorescence. calls only. actives 0.27% (n = 290,000);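 active means fall in fluorescence gain of 50% or more versus controls, with final raw signal at or below 3038400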;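 further: plate controls were neutral control wells for no effect and wells lacking membranes for full effect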
# Target sequence (Q03530 whole entry, looked up): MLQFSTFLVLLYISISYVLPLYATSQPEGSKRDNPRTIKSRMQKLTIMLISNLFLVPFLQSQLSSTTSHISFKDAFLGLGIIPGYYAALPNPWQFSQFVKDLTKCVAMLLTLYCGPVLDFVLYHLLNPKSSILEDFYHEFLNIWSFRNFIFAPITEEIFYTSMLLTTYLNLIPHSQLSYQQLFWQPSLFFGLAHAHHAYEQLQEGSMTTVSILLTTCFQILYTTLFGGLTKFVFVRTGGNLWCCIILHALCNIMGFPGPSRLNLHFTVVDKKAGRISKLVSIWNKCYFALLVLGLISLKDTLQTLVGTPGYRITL
# CR mimetic SO = reduction of superoxide in aged yeast, primary screen, HTS; S. cerevisiae aged cells, superoxide DHE fluorescence; hits give low values; superoxide response (% of plate mean), % at 10 µM; actives 0.18% (n = 330,000); AID 2690, 2010;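 active means superoxide response under a set limit, about three screen SD below normal, cut at about 65% in these data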;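 further: yeast aged for seven days with compound at 30 °C before DHE staining; 100% = average MFI of all compound-treated wells on the plate with controls excluded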
# V-ATPase pHluor = regulators of yeast V-ATPase proton pumping, primary screen, pHLuorin cytosolic pH fluorescence | S. cerevisiae | response, % at 10 µM | actives 0.37% (n = 350,000) | AID 504577, 2011; in the data active means response mostly above about 7.3%, no sharp cut-off; inactive means mostly below about 5.4%; further: actives read high
# CR mimetic CP = superoxide lowering in aged yeast cells, confirmation, cherry picked compounds | shares compounds with CR mimetic SO | S. cerevisiae aging, superoxide DHE fluorescence; hits give low values | superoxide response (% of plate), % at 10 µM | actives 1% (n = 850) | AID 434994, 2010;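 active means superoxide signal below 65% of the plate average of sample wells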;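 further: cells aged with compound for 7 days at 30 degrees C before staining; 100% equals mean DHE fluorescence of all compound wells on the plate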
# DHE fluor count = DHE quenching or ROS scavenging interference in aged yeast, artefact control for yeast caloric restriction mimetic project, S. cerevisiae BY4741, flow cytometry. 850 tested, under 10 active. fluorescence response, % at 10 µM. shares compounds with CR mimetic SO. DHE fluorescence; hits give low values;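 active means fluorescence response below 15%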;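 further: percent of the mean fluorescence averaged over all compound wells on the plate; lower means stronger quenching of DHE signal or ROS scavenging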
# Active calls of the source: *; i = inactive; nt = not tested or not shown. Only some compounds are listed: those with a hit (about 1.6% of all), similar ones and a draw of the others.
SMILES,NALP1 yeast inh,PERK inhibitor,NLRP3 yeast inh,Rce1 inhib,CR mimetic SO,V-ATPase pHluor,CR mimetic CP,DHE fluor count
CC(=O)c1ccc(NC(=S)NC(=O)/C=C/c2ccc(F)cc2)cc1,20,nt,15,i,49*,-2,102,105
CC(c1ccco1)N(C(=O)c1ccccc1NS(=O)(=O)c1ccc(Cl)c([N+](=O)[O-])c1)c1ccccn1 (stereo unspecified),39,1,-7,i,65*,0,97,88
CCn1c2ccccc2nc2cc3c(cc21)c(Cl)c(=O)c1ccccc13,nt,nt,nt,nt,nt,1,nt,nt
CC1=C(C(=O)N2CCOCC2)CC(CC(=O)NC2CCCCC2)C(=O)N1CCCN1CCCC1=O (stereo unspecified),nt,nt,nt,nt,nt,0,nt,nt
O=C(NC1CCCCCC1)c1ccc([N+](=O)[O-])s1,nt,nt,27,nt,nt,7,nt,nt
NNC(=O)CCn1c2ccccc2c2ccccc21,-6,1,-10,i,108,-1,97,106
Cn1c(=O)c2c(nc(OC3CCCC3)n2C)n(C)c1=O,nt,nt,nt,nt,nt,-2,nt,nt
O=C(NCc1ccccc1)c1c(O)c2cccc3c2n(c1=O)CCC3,-7,0,-2,i,89,-1,nt,nt
Cc1ccc(-n2ncc3c(=O)n(-c4cccc(C)c4)c(=O)[nH]c32)cc1,nt,nt,nt,nt,nt,-5,nt,nt
CCc1c(C)nc2c(-c3ccccc3)c(-c3ccccc3)[nH]n2c1=O,13,nt,-12,i,95,-2,96,93
Cc1ccc(-n2nc3ccc(NC(=O)/C=C/c4ccco4)cc3n2)cc1,23,0,11,i,54*,2,102,95
C[C@@H]1CN([C@H](C)CO)S(=O)(=O)c2ccc(C3=CCCCC3)cc2O[C@H]1CN(C)C(=O)Cc1cccnc1,nt,nt,nt,nt,nt,1,nt,nt
COc1cccc2c(=O)ccoc12,20,2,23,i,100,-1,nt,nt
O=C(Cc1ccc(Cl)cc1)N1CCC2(CC1)NCCc1[nH]cnc12,-13,nt,9,i,64*,1,99,93
COc1cc(/C=C2\CC(C(C)(C)C)C/C(=C\c3cc(OC)c(OC)c(OC)c3)C2=O)cc(OC)c1OC (stereo unspecified),32,nt,2,i,57*,-1,95,91
CCOC(=O)c1ccc(NC(=O)c2ccccc2[N+](=O)[O-])cc1,3,0,19,i,107,2,nt,nt
COc1cccc(NC(=O)CN2CCN(CC(=O)Nc3ccc(F)cc3)CC2)c1,26,nt,15,i,61*,6,113,105
CC(=NCCc1ccccc1)C1=C(O)C(c2ccccc2)OC1=O (stereo unspecified),8,0,15,nt,52*,0,92,98
O=C(CN1CCN(c2ccccn2)CC1)Nc1cccc(F)c1,11,nt,22,i,101,-1,110,92
COc1ccc(S(=O)(=O)Nc2ccc(F)c(F)c2)cc1Cl,29,1,6,i,123,6,99,109
C=CCN=C1S/C(=C/c2ccc([N+](=O)[O-])cc2)C(=O)N1CC=C,-9,1,36,i,60*,-2,77,89
COC(=O)c1ccc(NC(=O)CSc2ccc(-c3ccccn3)nn2)cc1,-1,nt,18,i,102,-2,82,98
CCC(CO)NCc1ccc2c(c1)n(C)c(=O)n2C (stereo unspecified),9,2,-4,i,61*,-6,121,120
CCOc1cc(C(=O)OCC(=O)Nc2ccc(SC(F)F)cc2)cc(OCC)c1OCC,25,1,10,i,39*,3,105,102
